Compound activity from PubChem BioAssay.
An excerpt weighted towards active compounds, which were near 2.7% of everything screened.
LDHA block: inhibitors of human lactate dehydrogenase A; P00338; purified LDHA, NADH/diaphorase-resazurin fluorescence; stronger effect = lower value; activity change, % (values are at about 110 or 230 µM); actives 0.15% (n = 480,000); in the data active = activity change below about -30%; inconclusive = mostly about -25% to -30%;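 also: plate controls were DMSO wells for no effect and wells without enzyme for full effect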
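Human LDH5 at 2 nM final in Tris HCl pH 7.4 with 0.06 mM NADH and 0.2 mM pyruvate, reacted 5 minutes at room temperature. Remaining NADH coupled via diaphorase/resazurin; resorufin fluorescence read at 0 and 20 minutes, normalized to enzyme-free and DMSO wells.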
Nrf2 block: blocks Nrf2 signaling. Potency, µM (titrated, usually from 46 µM), without a hit: at the highest dose activity change, negative = inhibition, hits mostly inhibitors. actives 2.1% (n = 360,000). A549 ARE-Fluc reporter, luciferase luminescence, 18-24 h; also: potency is read from the fitted curve at half-maximal effect; % is scaled to controls: 0 for no effect and ±100 for the full control effect; nearly all actives have a fitted effect of over 60% in size
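A549 ARE_Fluc cells, 5000/well, 5% FBS OPTI-MEM; compounds in dose-response, 18-24 h at 37 °C/5% CO2; CellTiter-Fluor viability read (Ex 405/Em 525), then BugLite luciferase luminescence = Nrf2 activity.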
Nrf2 ARE act: activators of Nrf2 (ARE) signaling; AREc32 ARE-luciferase reporter (MCF7-derived line), luminescence, 24 h; Potency, µM (highest dose often 46.1 µM), without a hit: top-dose activation, actives largely listed as activators; actives 0.31% (n = 410,000); also: potency is read from the fitted curve at half-maximal effect; % of control where 0% means no effect; nearly all actives have a fitted effect of over 65% in size
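Luminescent ARE reporter assay in AREc32_Fluc cells: overnight plating at 37 deg C, 24 hr compound incubation, Steady-Glo added, 30 min RT before reading.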
ALOX12 inh: inhibitors of human 12S-lipoxygenase ALOX12; AID 1671190; actives 1.1% (n = 580,000); P18054; Potency, µM (highest dose often 108 µM), for inactives: at the top dose activity change, negative = inhibition, actives largely listed as inhibitors; purified 12hLO, xylenol orange hydroperoxide absorbance; also: potency is read from the fitted curve at half-maximal effect; % is scaled to controls: 0 for no effect and ±100 for the full control effect
Target sequence (P18054 whole entry, looked up): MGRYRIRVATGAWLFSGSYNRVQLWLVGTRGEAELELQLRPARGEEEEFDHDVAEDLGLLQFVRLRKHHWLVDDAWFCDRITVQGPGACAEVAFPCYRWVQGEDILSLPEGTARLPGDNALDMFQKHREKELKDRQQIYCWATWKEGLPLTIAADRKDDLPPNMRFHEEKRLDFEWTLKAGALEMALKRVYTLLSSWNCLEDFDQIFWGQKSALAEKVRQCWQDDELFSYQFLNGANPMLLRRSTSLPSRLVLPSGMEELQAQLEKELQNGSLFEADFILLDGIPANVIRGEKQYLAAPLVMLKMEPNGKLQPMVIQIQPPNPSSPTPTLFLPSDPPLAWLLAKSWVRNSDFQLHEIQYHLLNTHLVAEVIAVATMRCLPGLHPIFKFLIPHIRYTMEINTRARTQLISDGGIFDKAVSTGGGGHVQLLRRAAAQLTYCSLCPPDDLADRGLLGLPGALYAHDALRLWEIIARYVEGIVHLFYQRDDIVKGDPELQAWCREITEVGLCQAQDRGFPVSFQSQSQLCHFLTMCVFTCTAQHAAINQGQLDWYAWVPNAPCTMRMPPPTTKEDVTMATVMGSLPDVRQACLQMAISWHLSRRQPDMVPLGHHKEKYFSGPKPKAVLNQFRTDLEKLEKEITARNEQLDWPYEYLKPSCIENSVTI
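Purified human 12hLO (150 nM final) in 25 mM Hepes, 0.01% Triton X-100, pH 7.0 was preincubated 15 min at room temperature with compound. Then 40 uM arachidonic acid was added, 30 min. Hydroperoxide was read by Fe-XO absorbance ratio 573/405 nm.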
IDH1 R132H inh: inhibitors of human mutant IDH1 R132H | O75874 | IDH1-R132H enzyme, NADPH consumption, diaphorase/resazurin fluorescence | Potency, µM (titrated, usually from 76.6 µM), for inactives: top-dose activity change, negative = inhibition, usual class: inhibitors | actives 0.093% (n = 390,000) | AID 602179; also: potency is read from the fitted curve at half-maximal effect; % is scaled to controls: 0 for no effect and ±100 for the full control effect; nearly all actives have a fitted effect of over 65% in size
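IDH1-R132H (0.5 ug/mL dispensed) in pH 7.5 Tris buffer was preincubated 30 min with compound, then given a substrate mix of 0.016 mM NADPH and 2 mM alpha-KG for 80 min at room temperature; remaining NADPH was read by diaphorase/resazurin fluorescence.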
A549 viability: kills or reduces viability of A549 cells in Nrf2 counter-screen. AID 504648. Potency, µM (titrated, usually from 46 µM), inactives show top-dose activity change, negative = cytotoxicity, hits mostly inhibitors. actives 0.16% (n = 390,000). A549 ARE-Fluc cells, CellTiter-Fluor viability, 18-24 h; also: potency is read from the fitted curve at half-maximal effect; % is scaled to controls: 0 for no effect and ±100 for the full control effect
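A549 ARE-Fluc cells in 5% FBS OPTI-MEM, 5000 cells/well, rested 2 h then exposed to compounds in concentration-response for 18-24 h at 37 °C. Viability by CellTiter-Fluor fluorescence (Ex 405/Em 525) after 30 min; luciferase luminescence (BugLite, 15 min, RT) read afterwards.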
Numbers without * were called inactive. Unless noted, calls follow the shape of the dose curve; as a rule, active = well fitted curve in the direction sought with a large enough effect; inconclusive = small, poorly fitted or top-dose-only effect, or another doubt; inactive = no such curve, though single readings can be large; an effect the other way counts as inactive or inconclusive.

CCc1ccc(C(=O)N2CCC(c3nc(-c4ccc(S(=O)(=O)N5CCCC5)cc4)no3)CC2)cc1 was read as LDHA block -8, Nrf2 block 12µM*, Nrf2 ARE act -1%, ALOX12 inh 0%, IDH1 R132H inh -9% and A549 viability -19%.
Screening CC1CCC(NC(=O)C(Cc2c[nH]c3ccccc23)NC(=O)c2ccccc2Cl)CC1 (stereo not given) returned LDHA block -7 and ALOX12 inh inconclusive.
Screening FC(F)Sc1ccc(NC(=S)NCc2ccccc2)cc1 returned LDHA block -7, Nrf2 block inconclusive, Nrf2 ARE act 6%, ALOX12 inh inconclusive, IDH1 R132H inh 0% and A549 viability -16%.
Cc1sc(NC(=O)c2ccco2)c(CN2CCCCC2)c1C was read as LDHA block 1, Nrf2 block 18%, Nrf2 ARE act 8.9µM*, ALOX12 inh -14%, IDH1 R132H inh 1% and A549 viability 9%.
For Cc1[nH]c2ccccc2c1C(=O)N1CCN(S(=O)(=O)c2cc(F)ccc2F)CC1 the results were LDHA block -5 and ALOX12 inh inconclusive.
Screening CCn1c(/C=C/c2ccccc2)nc2ccccc2c1=O returned LDHA block -5, Nrf2 block -13%, Nrf2 ARE act 3.5µM*, ALOX12 inh -3%, IDH1 R132H inh 8% and A549 viability 1%.
`C[C@@H]1CN([C@@H](C)CO)S(=O)(=O)c2ccc(C#CC3CCCCC3)cc2O[C@@H]1CN(C)Cc1cccnc1` gave LDHA block 6, Nrf2 ARE act -5%, ALOX12 inh 14µM* and IDH1 R132H inh inconclusive.
Screening CCC(C)C(=O)Nc1nc(C)c(-c2csc(Nc3ccc(Cl)cc3)n2)s1 (stereo not given) returned LDHA block -4, Nrf2 block 16µM*, Nrf2 ARE act 4%, ALOX12 inh inconclusive, IDH1 R132H inh 0% and A549 viability inconclusive.
Screening COc1ccc(C(=O)Oc2c(CN3CCOCC3)cc(Cl)c3cccnc23)cc1 returned LDHA block 13, Nrf2 block -1%, Nrf2 ARE act 17%, ALOX12 inh 0%, IDH1 R132H inh 11% and A549 viability -17%.
O=C1C=CC(=O)N1N(c1ccccc1)c1ccccc1 was read as LDHA block -8, Nrf2 block inconclusive, Nrf2 ARE act inconclusive, ALOX12 inh 35µM*, IDH1 R132H inh 7% and A549 viability -17%.
CCC(=O)/C=C1/Sc2ccccc2N1CC was read as LDHA block 13, Nrf2 ARE act 0%, ALOX12 inh -28%, IDH1 R132H inh 7% and A549 viability -1%.
O=C1CC(c2ccccc2)c2ncn(-c3cc(F)ccc3F)c2N1 (stereo not given) was read as LDHA block 52 and ALOX12 inh 5µM*.
COc1ccccc1Nc1nc2ccccc2[nH]1 was read as LDHA block 13, Nrf2 ARE act 8%, ALOX12 inh 193%, IDH1 R132H inh 1% and A549 viability -1%.
For Cc1cc(F)ccc1NC(=O)c1cc(-c2ccc[nH]2)n[nH]1 the results were ALOX12 inh 18µM*.
Screening O=c1cc(-c2ccccc2)c2cc3c(-c4ccccc4)coc3cc2o1 returned LDHA block 11 and ALOX12 inh -9%.
Screening Cc1sc2ncn(CCn3cnc4sc(C)c(C)c4c3=O)c(=O)c2c1C returned LDHA block -5, Nrf2 block 16µM*, Nrf2 ARE act 0%, ALOX12 inh 119%, IDH1 R132H inh 4% and A549 viability -3%.
Screening Cc1cc(Cl)c2ccc(C)c(C)c2n1 returned LDHA block 0 and ALOX12 inh -3%.
O=S(=O)(c1ccc(Cl)cc1)N1CCN(C(=S)Nc2ccccc2F)CC1 was read as LDHA block -1, Nrf2 block 6%, Nrf2 ARE act 0%, ALOX12 inh -21%, IDH1 R132H inh 10% and A549 viability 8%.
